The experiment can be described thus: NCI Yeast Anticancer Drug Screen. Data for the wt1 strain (AID 149).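 Note: 0% = growth of vehicle-treated wt1 cultures.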 The conditions noted are these: S. cerevisiae wt1 strain (SPY 50644) growth inhibition, stronger effect = higher value. As for the experimental part:
Growth inhibition of yeast strains with defined genetic alterations is measured as a screen for potential anti-cancer activity. Selected strains with alterations in DNA damage repair or cell cycle control were exposed to compounds and growth inhibition was measured relative to vehicle treated controls. The strain used in this assay is wt1

The panel holds about 79,000 compounds, 15% with a hit somewhere; the sample as a whole holds those more often. Unmarked numbers belong to inactive results. Active and inactive are the calls of the source. Cut-off read from the data, not from the text of the source: active = growth inhibition above about 70%; inactive = the rest.

Consider `CC(C)(Br)C(=O)/C=C/c1ccccc1`, for which the growth inhibition (at 1.2 µM) was 3%; the growth inhibition (at 3.7 µM) was 9%; the growth inhibition (at 11.0 µM) is 9%; the growth inhibition (at 33.0 µM) was 10%; the growth inhibition (at 100.0 µM) is 17%.
As to `Nc1cc2ccccc2cc1N`, the growth inhibition was -28% (at 1.2 µM); -14% (at 3.7 µM); -17% (at 11.0 µM); 3% (at 33.0 µM); 20% (at 100.0 µM).
The matching figures for `CC(=O)/C=C/c1cccc([N+](=O)[O-])c1`: 1%, 4%, 8%, 16% and 68%.
Take `COc1ccc(C(C)c2cc3c(cc2OCC(C)=O)OCO3)cc1` (stereo not given): the growth inhibition reads like this: (at 1.2 µM) -2%; (at 3.7 µM) -3%; (at 11.0 µM) -5%; (at 33.0 µM) -8%; (at 100.0 µM) 49%.
For `Cn1c(-c2ccc(/C=N\N3CCN(/N=C/c4ccc(-c5c[n+]6ccsc6n5C)cc4)CC3)cc2)c[n+]2ccsc12`, in that order: 5%, 18%, 14%, 17% and 71% (active).
The matching figures for `CC(C)NCCCNc1c2ccccc2nc2cccc([N+](=O)[O-])c12`: 13%, 57%, 88% (active), 96% (active) and 97% (active).
For `OC1(C#CI)CCCCC1`, in that order: -4%, 38%, 96% (active), 99% (active) and 99% (active).
Regarding `Cc1c2c(nc3ccccc13)C(=O)c1cccnc1C2=O`, the growth inhibition runs as follows: (at 1.2 µM) 2%; (at 3.7 µM) 9%; (at 11.0 µM) 6%; (at 33.0 µM) 17%; (at 100.0 µM) 81% (active).

The record behind these values is PubChem BioAssay (NCI).
